Laboratory results taken from ChEMBL document CHEMBL4513216, “Probing the Open Global Health Chemical Diversity Library for Multistage-Active Starting Points for Next-Generation Antimalarials” (ACS Infect Dis, 2020).
The whole screen tested about 68,000 compounds, of which about 2,700 (4%) showed an effect of 50% or more. The full list was thinned out, with strong results kept by preference.

System: Plasmodium berghei
Test: Screen against P. berghei liver stage (PbLuc), transformed with Luciferase, at 2uM
Assay type: functional, HepG2
Conditions: tested at 2 uM

Compound | INHIBITION
CN(Cc1ncnn1C)c1ccnc(Cc2ccccc2)n1 | 26.49%
O=C(CCCOc1ccc(F)cc1F)N1CCCC1Cn1cccn1 (stereo unspecified) | 6.12%
c1cnc(-c2nc(CN3CCCC(N4CCCC4)C3)cs2)nc1 (stereo unspecified) | -44.96%
O=C(CCN1CCCCC1)N1CCC(Cc2ccc(CO)cc2)C1 (stereo unspecified) | 50.61%
Cc1cccnc1CN1CCN(C(=O)CCn2ccc(=O)[nH]c2=O)CC1 | 35.88%
Cc1nc(N2CCCC2)nc2c1CCN(Cc1nccn1C)CC2 | 9.98%
CS(=O)(=O)CCNCc1ccc(OCc2ccncc2)cc1 | -117.21%
Cc1ccccc1OCCCC(=O)N1CCCC(n2cncn2)C1 (stereo unspecified) | 39.54%
O=C(Cc1ccccc1)N1CCC2(CC(=O)N(c3ccsc3)C2)C1 (stereo unspecified) | -54.51%
Cc1cc(C)nc(NCc2cc3n(n2)CCCN(C(=O)C2CCC2)C3)n1 | -4.53%
C[S+]([O-])CCNC(=O)N1CCSC2(CCCCC2)C1 (stereo unspecified) | -66.38%
CC(C)c1ccc(S(=O)(=O)Cc2nc(N)nc(N(C)C)n2)cc1 | -25.72%
CC(C)Cc1nc(CN2CCOC(Cn3cccn3)C2)no1 (stereo unspecified) | -20.61%
COc1cccc(-n2nnc(C(=O)N3CCCC(C)C3)c2C)c1 (stereo unspecified) | 5.91%
Cc1nn(CCC#N)c(C)c1CCC(=O)N(C)C | -57.94%
COc1cccc(C(=O)N2CCC3(CCC(=O)N(C(C)C)C3)CC2)c1C | 63.37%
COC(=O)c1cccc2nc([C@H]3CCN(Cc4ccccc4F)C3)oc12 | 52.36%
CN(Cc1n[nH]c2c1CCCC2)c1nc(C2CC2)nc2c1CCNCC2 | 14.55%
Cc1nn(C)c(C)c1C1CCCN1Cc1cccc(OCC(N)=O)c1 (stereo unspecified) | 35.94%
c1ccc(CN2CCCC2Cn2cncn2)nc1 (stereo unspecified) | 23.11%
O=C(CC1CCCC1)NCCNCc1cccc2c1OCCO2 | 30.57%
Cc1noc(C(C)C)c1C(=O)NCCCN1CCC(C)CC1 | -15.34%

Compound | INHIBITION
O=C(NCc1cccnc1)N1CCC2(CC(=O)N(c3ccsc3)C2)C1 (stereo unspecified) | 13.92%
Cc1cc2nc(SCC(=O)N3CCOCC3)n(CCC(C)C)c(=O)c2[nH]1 | 44.15%
COC1CCN(C(=O)CCc2c(C)nc3ccnn3c2C)CC1 | -3.38%
Cc1cc(Cl)ccc1C(=O)N1C[C@H](C2CC2)[C@@H](N)C1 | 60.42%
CCN1C[C@@H]2[C@@H](OC)CCN(C(=O)c3cc(C)nn3CC)[C@@H]2C1 | 66.46%
CCC[C@@H]1CN(Cc2cc(C#N)n(C)c2C)C[C@H]1NS(C)(=O)=O | 1.88%
CC(C)(C)c1nnc(CSc2ccccn2)o1 | 58.9%
Cn1ncnc1CNC1CCCc2cc(F)ccc21 (stereo unspecified) | -9.03%
COCC(O)CN(C)C(=O)NCc1ccc(-c2ccn[nH]2)cc1 (stereo unspecified) | -0.21%
CCCN1CCCn2nc(CNS(=O)(=O)c3cccc(F)c3)cc2C1 | 39.28%
COCCCNC(=O)CN(C)C(C)c1nc(C)no1 (stereo unspecified) | 35.5%
CCc1cnc(CN(C(C)=O)C2CCN(CCS(C)(=O)=O)C2)o1 (stereo unspecified) | -9.62%
N#Cc1cccnc1N1CCCN(C(=O)CCc2cccs2)CC1 | 10.1%
Cc1ccccc1C1CCCN(C(=O)c2c[nH]c(=O)c(Cl)c2)C1 (stereo unspecified) | 23.16%
COc1ccnc(N2C[C@H]3CC[C@@H](C2)N(CC2CCC2)C3=O)n1 | -24.7%
CS(=O)(=O)N1CCC[C@H]1c1ncnn1-c1ccc2c(c1)OCO2 | -13.17%
Cn1cc(N2CCC3(CCN(C(=O)[C@H]4CCCO4)C3)C2=O)cn1 (stereo partly specified) | -28.81%
CCC(C)NC(=O)c1cc(S(=O)(=O)N2CCCC2)c(C)s1 (stereo unspecified) | 53.12%
O=C(O)c1cc(NS(=O)(=O)c2cccc(Cl)c2F)ccc1Cl | 36.65%
CC(C)OCCSCc1nnc(-c2cccc(F)c2)o1 | 55.39%
Cc1ccc(-c2c(-c3ccccc3)ncn2CCCN2CCOCC2)o1 | 33.9%
Nc1ncc(CN2C[C@H](C3CC3)[C@@H](N)C2)cn1 | 64.38%

Compound | INHIBITION
Cc1nc(CN2C[C@@H]3CCCO[C@@H]3[C@H](N(C)C(C)C)C2)cs1 | -20.01%
Cn1ccc(C(=O)N2CCC(c3cc(CCO)n(C)n3)C2)n1 (stereo unspecified) | -14.3%
CCN(CC)[C@@H]1CN(Cc2nccn2C)[C@@H]2CCCO[C@H]12 | -3.53%
COc1cccc(CC2CN(C3CCN(C(C)=O)CC3)CCO2)c1 (stereo unspecified) | 17.75%
NC(=O)CC1CC2(CCNCC2)c2cc(F)ccc21 (stereo unspecified) | -8.62%
COc1cc(C)c(S(=O)(=O)CC(=O)N(C)C2CC2)cc1OC | 51.87%
CCn1ncc(CN2CCc3nc(-c4cccnc4)nc(O)c3C2)c1C | 21.14%
COC(=O)[C@@H]1Cc2ncn(C)c2CN1S(=O)(=O)c1cccs1 | 51.81%
c1cnc(N2CCC3(CC2)CC(NCC2CC2)c2ccccc23)nc1 (stereo unspecified) | 33.11%
CC(C)COCCCNC(=O)c1cccnc1N1CCOCC1 | -32.12%
Cc1cc(C)n2ncc(CN3C[C@@H](O)[C@H](Oc4ccccc4)C3)c2n1 | -0.44%
Cc1nn(CCC(=O)NC2CCCOC2)c(C)c1C (stereo unspecified) | -3.15%
CCNC(=O)N1CCc2ccc(NC(=O)NCCOCC)cc21 | 10.1%
CN(Cc1ccccc1)C1(C(=O)NC(CO)CO)Cc2ccccc2C1 | 31.35%
O=C(NC1CC1)c1ccc2ccc(N3CCN(CC4CC4)CC3)n2c1 | -36.7%
CN(Cc1cnn(C)c1)C(=O)C(c1ccccc1)N1CCSCC1 (stereo unspecified) | 0.21%
CC1CCN(S(=O)(=O)N2Cc3ccccc3C[C@H]2C(N)=O)CC1 | 21.37%
Cc1cnc(CN2CCCC(c3nc4ccccc4n3C(C)C)C2)o1 (stereo unspecified) | 37.77%
Cc1nc(CN(C)C2CCN(CC3CCC3)C2)no1 (stereo unspecified) | 15.28%
Cc1nn(C)c(Cl)c1C1CCCN1CC(=O)NCc1ccco1 (stereo unspecified) | 33.61%
Cc1c(C2CC2)n[nH]c1NC(=O)C1CCCN(C(=O)NCC(C)C)C1 (stereo unspecified) | -7.81%
O=C(c1cc(-c2ccco2)nc2c(Cl)cccc12)N1CC[C@H]2CNC[C@H]21 | 53.98%
